Reference: PubChem BioAssay (NCATS)
Inconclusive results are not listed. Calls of active or inactive are those of the source. Calls follow the shape of the dose curve; as a rule, active = well fitted curve in the direction sought with a large enough effect; inconclusive = small, poorly fitted or top-dose-only effect, or another doubt; inactive = no such curve, though single readings can be large; an effect the other way counts as inactive or inconclusive.

Key:
[1] = MultiTox-Fluor Cytotoxicity Assay - LYMP1-003 - Live Cells (AID 962);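 also: cells exposed to compound for 16 hours at 37 °C; cytotoxic hits lower the live-cell protease signal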
How it was run: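 Live-cell protease activity (GF-AFC substrate, 405/510 nm, 60 min at room temperature) after 16 h, 37 C compound exposure of human lymphoblastoid LYMP1-003 cells; concentration-response fitted to the Hill equation for AC50.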

[2] = Cell Viability - LYMP1-003 - Assay at 24 hr (AID 963)
How it was run: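 Concentration-response qHTS: ATP loss measured by CellTiter-Glo luminescence after 24 h compound exposure at 37 C. Cells were LYMP1-003 human lymphoblastoid, 2500 per well. AC50 derived via standard Hill equation modeling.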

[3] = Cell Viability - LYMP1-003 - Assay at 40 hr (AID 964); also: series mostly up to about 92 µM; nearly all actives have a fitted effect of over 60% in size
How it was run: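 Viability is taken as cellular ATP, read by CellTiter-Glo luminescence after 40 h of compound exposure at 37 C. Cells: human lymphoblastoid line LYMP1-003 at 2500/well; AC50 values derived by Hill-equation fitting of concentration-response data.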

[4] = Cell Viability - LYMP2-003 (AID 965);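 also: cells exposed to compounds for 24 h before reading; nearly all actives have a fitted effect of over 50% in size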
How it was run: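 Human lymphoblastoid LYMP2-003 cells, 2500/well, exposed to compounds for 24 h at 37 C in complete medium. Viability read as intracellular ATP by CellTiter-Glo luminescence; AC50 from Hill-equation fits of qHTS concentration-response data.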

[5] = Cell Viability - LYMP2-004 (AID 966); also: nearly all actives have a fitted effect of over 65% in size
How it was run: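 AC50 values come from Hill modelling of concentration-dependent loss of intracellular ATP, measured by CellTiter-Glo luminescence. Human LYMP2-004 lymphoblastoid cells (2500/well) were exposed to compound for 24 h at 37 C.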

[6] = Cell Viability - LYMP2-005 (AID 967); also: series mostly up to about 92 µM
How it was run: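 Human lymphoblastoid LYMP2-005 cells, 2,500 per well in complete medium, rested 5 h at 37C then compound-treated 24 h at 37C. Intracellular ATP read by CellTiter-Glo luminescence after 30 min at room temperature; AC50 from Hill-equation fits of concentration-response data.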

[7] = Cell Viability - LYMP2-009 (AID 968); also: series mostly up to about 92 µM; nearly all actives have a fitted effect of over 55% in size
[8] = Cell Viability - LYMP2-011 (AID 969); also: nearly all actives have a fitted effect of over 60% in size
How it was run: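 Cytotoxicity qHTS with ATP content as read-out: lymphoblastoid cells (2500/well) exposed to compound for 24 h at 37 C, then luciferase luminescence measured. Concentration-response data fitted with the standard Hill equation to give AC50.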

[9] = Cell Viability - LYMP2-013 (AID 970); also: series mostly up to about 92 µM; nearly all actives have a fitted effect of over 55% in size
How it was run: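 qHTS cytotoxicity: ATP-dependent luminescence (CellTiter-Glo, 30 min room temperature) read after 24 h compound exposure at 37 C of 2500 LYMP2-013 lymphoblastoid cells per well. Concentration-response fitted with Hill equation to give AC50.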

[10] = Cell Viability - LYMP2-015 (AID 971); also: nearly all actives have a fitted effect of over 55% in size
How it was run: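 Cytotoxicity readout: decrease in intracellular ATP (CellTiter-Glo luminescence) in 2500 LYMP2-015 lymphoblastoid cells/well after 24 h compound exposure at 37 C. Concentration-response data fitted with the standard Hill equation to give AC50.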

Measured: Potency

CC(C)(C)CC(C)(C)c1ccc(OCCO)cc1
inactive: all assays above

C/C=C/C=C/C(=O)O
inactive: all assays above

O=P(O)(O)O
not listed: [6]
inactive: all other assays above

OB(O)O
inactive: all assays above

OCc1ccccc1
inactive: all assays above

Nc1ccc(N=Nc2ccccc2)c(N)n1
inactive: all assays above

[O-][N+](=Nc1ccccc1)c1ccccc1
not listed: [4]
inactive: all other assays above

C[C@H](CCC(=O)O)[C@H]1CC[C@H]2[C@@H]3[C@H](O)C[C@@H]4C[C@H](O)CC[C@]4(C)[C@H]3C[C@H](O)[C@]12C
inactive: all assays above

CC1=CC(=O)NS(=O)(=O)O1
not listed: [6]
inactive: all other assays above

Nc1nccs1
inactive: all assays above

Oc1ccc(/C=C/c2cc(O)cc(O)c2)cc1
not listed: [3] | [6]
inactive: all other assays above

Oc1cccc(O)c1O
inactive: [1] | [2] | [6] | [8] | [9] | [10]

CO
inactive: all assays above

CCCCO
inactive: all assays above

c1ccc2ccccc2c1
inactive: all assays above

OCl
inactive: all assays above

OCC(O)CO
inactive: all assays above

Nc1ncnc2c1ncn2[C@H]1CC[C@@H](CO)O1
inactive: all assays above
